Assay outcomes (PubChem)
Hits are enriched below; roughly 9% of the tested compounds scored in any of these assays.
HttQ103 aggreg: qHTS Multiplex Assay to Identify Dual Action Probes in a Cell Model of Huntington: Aggregate Formation (GFP); 220,000 compounds, 1.1% hits; PC12 HttQ103-GFP aggregates, Acumen cytometry, 40 h; Potency, µM (top dose mostly 46.1 µM), actives largely listed as inhibitors; AID 1688, 2009; note: nearly all actives have a fitted effect of over 60% in size
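Multiplexed with ATP-based cell death, this channel scores GFP aggregates in PC12 cells expressing inducible HTTex1-Q103-GFP. Induction used 100 nM tebufenozide; compounds were tested in concentration series.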
Luc counter: Counterscreen for Luciferase (Kinase-Glo TM) Inhibition; Luciferin 4-monooxygenase (Photuris pensylvanica), Q27757; Kinase-Glo luciferase, ATP luminescence, 8 min; Potency, µM (highest dose often 38.3 µM), most hits filed as inhibitors; 200,000 compounds, 0.28% hits; AID 1379, 2008; note: nearly all actives have a fitted effect of over 60% in size
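Compounds were added to a substrate mix at pH 7.2 (50 mM imidazole, 10 uM ATP, within the enzyme's linear range), followed by Kinase-Glo detection reagent; luminescence was measured after 8 minutes at ambient temperature.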
ALDH1A1 block: qHTS Assay for Inhibitors of Aldehyde Dehydrogenase 1 (ALDH1A1); Aldehyde dehydrogenase 1A1 (Homo sapiens), P00352; Purified ALDH1A1, NADH fluorescence, propionaldehyde substrate; Potency, µM (titrated, usually from 75.3 µM), actives largely listed as inhibitors; 220,000 compounds, 7.3% hits; active = well fitted inhibition curve with a large enough effect, not every such curve was filed as active; inconclusive = small, poorly fitted or top-dose-only effect, or another doubt; inactive = no such curve, though single readings can be large or run the other way
HPGD block: qHTS Assay for Inhibitors of HPGD (15-Hydroxyprostaglandin Dehydrogenase); 15-hydroxyprostaglandin dehydrogenase [NAD(+)] (Homo sapiens), P15428; purified HPGD, NADH fluorescence kinetic, PGE2 substrate; Potency, µM, actives largely listed as inhibitors; 150,000 compounds, 4.3% hits; AID 894, 2007; active = well fitted inhibition curve with a large enough effect, not every such curve was filed as active; inconclusive = small, poorly fitted or top-dose-only effect, or another doubt; inactive = no such curve, though single readings can be large or run the other way
Target sequence (P15428 whole entry, looked up): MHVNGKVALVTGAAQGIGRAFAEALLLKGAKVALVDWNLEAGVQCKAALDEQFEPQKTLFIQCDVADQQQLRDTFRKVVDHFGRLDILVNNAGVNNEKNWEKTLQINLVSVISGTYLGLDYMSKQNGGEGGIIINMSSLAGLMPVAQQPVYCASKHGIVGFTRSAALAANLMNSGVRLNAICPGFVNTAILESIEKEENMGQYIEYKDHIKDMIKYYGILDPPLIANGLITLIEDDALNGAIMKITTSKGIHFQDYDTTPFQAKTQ
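20 nM HPGD preincubated 15 min at room temperature with compound in 50 mM Tris-HCl pH 8, 0.01% Tween 20. Started with 1 mM NAD+ and 30 uM prostaglandin E2; NADH fluorescence (360/450 nm) read 5 times over 30-s intervals, last minus first.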
LMNA splice mod: qHTS Assay for Modulators of Lamin A Splicing | 200,000 compounds, 0.01% hits | Potency, µM (highest dose often 46.1 µM), most hits filed as inhibitors | HeLa LMNA splicing GFP/RFP minigene ratio, 48 h; active = well fitted inhibition curve with a large enough effect in the signal ratio, with a control signal flat, not every such curve was filed as active; inconclusive = small, poorly fitted or top-dose-only effect, or effect the other way, or a change in a side signal; the % refers to the signal ratio
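Read-out is the ratio of GFP to DsRed2 object intensity, acquired by 488 nm laser-scanning cytometry on HeLa lamin A-EGFP minigene reporter cells. Compound incubation 48 hrs at 37 °C in Opti-MEM with 2% FBS; DMSO 0.5% final.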
HTT cytoprotect: qHTS Multiplex Assay to Identify Dual Action Probes in a Cell Model of Huntington: Cytoprotection (ATP) | Potency, µM (titrated, usually from 56.4 µM), actives largely listed as activators | 230,000 compounds, 0.14% hits | PC12 HTT-Q103 induced, cytoprotection, ATP luminescence, 40 h; note: nearly all actives have a fitted effect of over 45% in size
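PC12 cells with ecdysone-inducible HTT exon 1 Q103-GFP, induced with 100 nM tebufenozide and co-treated with library compounds in a dose series (1536-well, 1500 cells/well). Cytoprotection read as ATP content by ATPlite luminescence.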
A number is an active result; – = inactive; ? = inconclusive; · = no result shown; [ ] = remark or other dose. Unless noted, calls come from the whole dose curve; as a rule, active = well fitted curve in the direction sought with a large enough effect; inconclusive = small, poorly fitted or top-dose-only effect, or another doubt; inactive = no such curve, though single readings can be large; an effect the other way counts as inactive or inconclusive.

SMILES	HttQ103 aggreg	Luc counter	ALDH1A1 block	HPGD block	LMNA splice mod	HTT cytoprotect
OCCSCc1ccccc1	·	–[7.66 µM]	–[13.5 µM]	–	·	–[10 µM]
O=C(NCc1ccco1)C1CC2CCC1C2 (configuration not stated)	–[9.22 µM]	–	–	15.8µM	–	–
Cn1cc(C(=O)N/N=C/C(Br)=C/c2ccccc2)ccc1=O	?	–	?	28.2µM	?	–[10 µM]
COC(=O)c1cc(OC)c(OC)cc1NC(=O)c1ccco1	–	–	–	–	–	–
CCCNC(=O)C1CNc2ccccc2O1 (configuration not stated)	–	–	–	25µM	–	–
CCC1(c2ccc(F)cc2)NC(=O)N(CC(=O)c2ccc[nH]2)C1=O (configuration not stated)	–	–	–	–	–	–[10 µM]
CCOC(=O)c1nn(-c2ccccc2C)c(=O)c(C#N)c1C	–	–	–	–	–	–[10 µM]
CCCC(=O)NCCCc1nc2ccccc2[nH]1	–	–	–	–	–	–
COC(=O)c1sccc1NC(=O)C1C2C=CC(O2)C1C(=O)O (configuration not stated)	–	–	–	–	–	–
CC1Cc2ccccc2N1c1ncnc2nc[nH]c12 (configuration not stated)	11.2µM	–	–	–	?	–
Cc1ccc(C(C)C)c(Oc2nnnn2-c2ccccc2)c1	–	–	17.8µM	–	–	–
O=C1CCCN1CCCNC(=S)Nc1ccc(Nc2ccccc2)cc1	–	–	14.1µM	·	·	–
CC(C)(C)c1ccc(Oc2ccc(NC(=O)CCCC(=O)O)cn2)cc1	–[9.22 µM]	·	–	·	·	–[10 µM]
c1cn(-c2ncnc3sc4c(c23)CCCC4)cn1	11µM	–	?	–	–	–[10 µM]
COc1nonc1NCn1nc(C)cc1C	–	–	–	–	–	–
COc1ccc(N2C(=O)C3CCCN3C2c2ccccc2Cl)cc1 (configuration not stated)	–	–	10µM	–	–	–
CC(C)(C)NC(=O)C(c1ccncc1)N(C(=O)Cn1nnc(-c2ccc(F)cc2)n1)c1ccccc1 (configuration not stated)	–[9.22 µM]	–	3.2µM	·	·	–[10 µM]
Cc1ccnc(N2C(=O)c3ccccc3C2O)c1 (configuration not stated)	–	11µM	–	–	–	–
COc1ccc(Cl)cc1Nc1nc(-c2sc(NC(=O)C(C)(C)C)nc2C)cs1	?	–	?	–	?	–
CC1(C)C2CC[C@@]1(C)C(=O)C2	·	–	–	–	·	–
Cc1cc2cc(CN(C(=O)C3CC3)C3CCCC3)c3nnnn3c2cc1C	–	–	0.2µM	–	–	–[10 µM]
CC1(C)CC(=O)C(C=Nc2cc(C(=O)c3ccccc3)ccc2N)=C(O)C1	–	–	11µM	·	?	–
CCc1c(C)sc(NC(=O)Cn2nc(C)c([N+](=O)[O-])c2C)c1C(N)=O	–[9.22 µM]	–	7.08µM	·	–	–[10 µM]
O=C(C1=C[C@@H](c2csc3ccccc23)C[C@@H](OCc2ccc(CO)cc2)O1)N1CCN(Cc2ccccc2)CC1	–[9.22 µM]	·	?	·	·	–[10 µM]
COc1ccc(NC(=O)CNc2cccc(C#N)c2)cc1Cl	–	–	?	–	–	–
SMILES	HttQ103 aggreg	Luc counter	ALDH1A1 block	HPGD block	LMNA splice mod	HTT cytoprotect
COc1ccc(-c2n[nH]c(C)c2-c2cnn(-c3ccccc3)c2)c(O)c1	–	–	7.94µM	–	–	–
Cc1ccc(-n2ncc3c(=O)n(CC#N)cnc32)cc1C	–	–	16µM	–	–	–
CC1(C)CC(=O)C(C=NCCN2CCN(C3CC(=O)N(c4ccc(Br)cc4)C3=O)CC2)=C(O)C1 (configuration not stated)	–[9.22 µM]	–	28.2µM	·	–	–[10 µM]
O=C(CSc1n[nH]c(-c2ccccc2)n1)NC(=O)NCc1ccco1	–	–	–	14µM	–	–
Cc1sc2nc(CN3CCOCC3)nc(Oc3ccc(NC(=O)c4ccco4)cc3)c2c1C	–	·	18µM	·	–	–[10 µM]
O=C(COc1cc(Cl)c(Cl)cc1Cl)Nn1cnnc1	–	–	–	–	–	–[0.074 µM]
CCN(CC)S(=O)(=O)c1ccc(N2CCOCC2)c(NC(=O)COc2ccccc2)c1	–	–	0.22µM	·	–	–
CCN(CC)C(=O)C1CCCN(c2ccc([N+](=O)[O-])cc2/C=N/NC(=O)c2ccc([N+](=O)[O-])cc2)C1 (configuration not stated)	–	–	?	–	–	–
C/C(=N\NC(=O)C(=O)Nc1ccc(C)c(Cl)c1)c1ccncc1	–	–	–	–	–	–[10 µM]
CCCOc1ccc(-c2nc(=S)[nH][nH]2)cc1	–	–	?	12.6µM	–	–[10 µM]
CCN1C(=O)C2C(C1=O)N1C(c3cccs3)C3C(=O)N(CC)C(=O)C3N1C2c1cccs1 (configuration not stated)	28.2µM	–	–	–	–	–
COc1ccccc1CNC(=O)Nc1cccs1	–	–	?	22µM	–	–
Cc1ccc2nc(-c3ccc(N4C(=N)SC5CS(=O)(=O)CC54)cc3)sc2c1 (configuration not stated)	–	·	?	·	–	–[10 µM]
COC(=O)C1=C(C)NC(C)=C(C(=O)OC)C1c1ccc(N(C)C)cc1	–	–	–	–	–	–
COc1cc2c(cc1OC)CN(C(=O)CCCOc1ccc(Cl)cc1Cl)CC2	?	–	–	35.5µM	–	–
Cc1cc2c(cc(C(=O)OCC(=O)NCc3ccco3)n2C)s1	–	–	–	14µM	?	–
O=C(O)CCC(=O)NC1CCCCCCC1	–	–	–	–	–	–[0.074 µM]
CC(=O)c1c(COC(=O)c2ccccc2)nc2ccccc2[n+]1[O-]	–	–	?	14.1µM	–	–
COc1cc(NC(=O)Nc2ccc3c(c2)OCO3)cc(OC)c1OC	–	–	–	·	·	–
Cc1ccc(C(=O)OCC(=O)NCCC2=CCCCC2)s1	–	–	?	–	–	–[10 µM]
COc1ccc(-c2cc(-c3c(O)c(OC)c4occc4c3OC)[nH]n2)cc1OC	?	–	?	–	–	–[10 µM]
O=C1CC(=O)N(c2ccccc2)N1c1ccccc1	–	–	–	–	–	–[0.074 µM]
COc1ccc(CSc2nnnn2-c2ccccc2)cc1	–	–	11.2µM	–	?	–[10 µM]
CCn1cc(C(=O)NCC2CCCO2)c(=O)c2cc(S(=O)(=O)N3CCCCCC3)ccc21 (configuration not stated)	–	–	4.5µM	–	–	–
O=C(c1csc2c1CCCC2)N1CCCCC1	–	–	–	1.58µM	–	–
Cc1cc(C(=O)N/N=C/c2cc(Br)cc(Br)c2OC(=O)c2cccc(F)c2)n[nH]1	–[9.22 µM]	–	–	·	–	–[10 µM]
COCc1nnc(NC(=O)c2sc3ccccc3c2Cl)s1	–	–	?	32µM	–	–
COC(=O)C1CCN(c2cc(=O)n(C3CCCCC3)c(=O)[nH]2)CC1	–	–	?	–	–	–
